PubChem BioAssay AID485284 (NMMLSC, 2010)
Results with a measured potency or affinity are listed apart.

assay: loss of vesicle association with mouse CD8+ T cells – mouse 2C CD8+ T cells, flow cytometry, dose response (AID 485284); settings: 2C mouse CD8+ T cell-exosome binding; at 45 µM (top of the series);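 note: drosophila derived vesicles carrying Ld MHC with QL9 peptide plus B7-1 and ICAM-1; vesicle binding seen as anti-B7-1 PE fluorescence on CD8 gated cells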

SMILES | binding remaining, % of control
COc1cc(CNCc2cccnc2)ccc1OCC(=O)NC1CCCCC1 | 128%
CCOC(=O)C1CCN(C(=O)c2ccc(NC(=O)C3CCCO3)cc2)CC1 (stereo not drawn) | 218%
COc1ccccc1NS(=O)(=O)c1ccc(C)c(NC(=O)c2ccc(S(=O)(=O)N3CCCCCC3)cc2)c1 | 134%
Cc1cccc(NC(=O)CN2C(=O)N/C(=C\c3ccc(N4CCOCC4)cc3)C2=O)c1 | 142%
O=C(N/N=C/c1cccc(OC(=O)c2ccccc2Cl)c1)c1cccnc1 | 168%
Cc1ccc(S(=O)(=O)N2CCN(S(=O)(=O)N(C)C)CC2)c(C)c1 | 32.6%
COc1ccc([C@H]2CC(=O)C=C(c3cc(F)ccc3OC)C2)cc1 | 109%
Cc1cnc(C(=O)Nc2ccc(C)c(S(=O)(=O)N3CCCCC3)c2)cn1 | 114%
CCOC(=O)c1sc(NC(=O)C2CC(=O)N(c3ccccc3OC)C2)nc1C (stereo not drawn) | 141%
CCOc1ccc(Cl)cc1/C=N/NC(=O)c1ccccc1 | 35.5%
COc1cc(F)c(C2=CC(=O)C[C@H](c3ccc(F)cc3)C2)cc1F | 108%
CC1CCN(S(=O)(=O)c2csc(C(=O)Nc3ccccc3)c2)CC1 | 61.2%
NC(=O)C1CCN(c2nc(-c3cc4ccccc4o3)cs2)CC1 | 44.2%
O=C(N/N=C/c1cccc(OCc2ccccc2)c1)c1ccc(Br)cc1 | 63.5%
CCCOc1ccc(C2=CC(=O)C[C@H](c3ccc(OC)cc3)C2)cc1 | 143%
CC1CCN(S(=O)(=O)Cc2ccccc2Cl)CC1 | 118%
CS(=O)(=O)NCc1ccccc1Br | 95.9%

SMILES | binding remaining, % of control
NC(=O)CCS(=O)(=O)CCN1CCN(S(=O)(=O)c2ccc3c(c2)CCC3)CC1 | 170%
Cc1c(C)c2c(OCC(=O)NCC(O)c3ccccc3)cc3c(c2oc1=O)CCC(C)(C)O3 (stereo not drawn) | 72.4%
O=C(Cc1c(Cl)cccc1Cl)Nc1cccc(S(=O)(=O)N2CCOCC2)c1 | 112%
O=C(NCC1CCCCC1)c1ccc(Cl)c(S(=O)(=O)N2CCOCC2)c1 | 111%
Cc1ccc(NC(=O)COC(=O)CCc2c[nH]c3ccccc23)c(C)c1 | 138%
CC(=O)c1cccc(NC(=O)c2ccncc2)c1 | 35.3%
CN(C)S(=O)(=O)c1cccc(-n2sc3ccccc3c2=O)c1 | 73.9%
CCN(CC)S(=O)(=O)c1ccc2c3c(cccc13)C(=O)N2 | 56.2%
CCOc1ccc(S(=O)(=O)N2CCC(C(=O)Nc3cc(S(C)(=O)=O)ccc3Cl)CC2)cc1 | 106%
CCOC(=O)c1ccc(NC(=O)CN2C(=O)NC3(CCCCCCC3)C2=O)cc1 | 44.2%
Cc1ccc2oc(=O)c(/C=C(\O)c3sc(C)nc3C)nc2c1 | 119%
COc1ccc(NC(=O)Cc2ccc(C)c(C)c2)cc1S(=O)(=O)N1CCCCC1 | 32.4%
Cc1ccccc1C(=O)NCC(=O)N1CCN(C/C=C/c2ccccc2)CC1 | 42.6%
CN(C)S(=O)(=O)N1CCN(S(=O)(=O)N(C)C)CC1 | 55.7%
O=C1CCCc2sccc2N1 | 106%
COc1ccc2c(c1)-c1c(sn(-c3ccc(OC)c(OC)c3)c1=S)C(C)(C)N2 | 116%
